The values below come from publication PMC5540273 (PLoS ONE, 2017).

Where two headings read alike, the source gives them in different places.

Among the test systems are LYN; MAK; MAP3K15; MAP3K1; MAP3K2; MAP3K3; MAP3K4; MAP4K2; MAP4K3.
Common to all, as to conditions: n = 1
A further experiment concerns T1, LZK.
T1 construct: gene MAP3K13

Where [1] appears, read: concentration: 1 μM, replicates: in singlicate.
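Further: KINOMEscan kinase panel screen.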

For the compound `CCn1c(-c2ccccn2)nc2cnccc21` [SB-736398], the “%Inh” value is given as 0% in the experiment on LYN (setting [1]); 11% in the experiment with LZK (setting [1]); 11% in the experiment on MAK (setting [1]); 2% in the experiment with MAP3K15 (setting [1]); 8% in the experiment with MAP3K1 (setting [1]); 3% with MAP3K2 (setting [1]). The “%Inh” value in the experiment with MAP3K3 (setting [1]) is recorded as 0%; in the experiment with MAP3K4 (setting [1]), 19%; with MAP4K2 (setting [1]) it was 0%; in the experiment on MAP4K3 (setting [1]) it was 0%.

On to `Fc1cc(Cl)ccc1Nc1ccnc2cc(I)ccc12` [GW551191], for which the “%Inh” value in the experiment on LYN (setting [1]) is 14%; in the experiment on LZK (setting [1]), 0%; in the experiment with MAK (setting [1]), 40%; in the experiment on MAP3K15 (setting [1]), 0%; in the experiment with MAP3K1 (setting [1]), 7%; with MAP3K2 (setting [1]), 0%. In addition, the “%Inh” value in the experiment on MAP3K3 (setting [1]), with MAP3K4 (setting [1]), in the experiment with MAP4K2 (setting [1]) and in the experiment on MAP4K3 (setting [1]) was 0% each time.

Consider `COc1ccc(CNC(=O)NC2CCN(c3ccnc(Nc4cc(OC)c(OC)c(OC)c4)n3)C2)cc1` (stereo not drawn) [GSK1379748], for which the “%Inh” value in the experiment with LYN (setting [1]) is listed as 0%; with LZK (setting [1]), 43%; with MAK (setting [1]), 17%; in the experiment on MAP3K15 (setting [1]), 0%; in the experiment on MAP3K1 (setting [1]) it was 0%; in the experiment on MAP3K2 (setting [1]), 0%. In addition, the “%Inh” value in the experiment with MAP3K3 (setting [1]) is 0%; in the experiment with MAP3K4 (setting [1]), 2%; with MAP4K2 (setting [1]) it was 5%; in the experiment with MAP4K3 (setting [1]), 0%.

On to `Fc1cccc(COc2nnc(-c3ccc4c(c3)CCO4)o2)c1`, for which the “%Inh” value in the experiment on LYN (setting [1]) was 6%; in the experiment with LZK (setting [1]), 14%; with MAK (setting [1]) it was 0%; in the experiment on MAP3K15 (setting [1]) it was 17%; in the experiment with MAP3K1 (setting [1]) it was 17%; with MAP3K2 (setting [1]) it was 0%. Moreover, the “%Inh” value came out at 0% with MAP3K3 (setting [1]), 0% in the experiment with MAP3K4 (setting [1]), 0% with MAP4K2 (setting [1]) and 2% with MAP4K3 (setting [1]).

Consider `Cl.O=C(Nc1cccc(-c2nn3ncccc3c2-c2ccnc(Nc3cccnc3)n2)c1)c1c(F)cccc1F` [GSK312879], for which the “%Inh” value with LYN (setting [1]) was 18%; in the experiment on LZK (setting [1]), 0%; with MAK (setting [1]), 25%; in the experiment on MAP3K15 (setting [1]) it was 24%; in the experiment on MAP3K1 (setting [1]) it was 24%; in the experiment with MAP3K2 (setting [1]), 16%. In addition, the “%Inh” value in the experiment with MAP3K3 (setting [1]) amounted to 0%; in the experiment with MAP3K4 (setting [1]), 4%; in the experiment on MAP4K2 (setting [1]), 0%; in the experiment with MAP4K3 (setting [1]), 3%.

With `COc1ccc2nc(-c3cccc(C)n3)nc(Nc3ccncc3)c2c1` [GSK204919], the “%Inh” value in the experiment on LYN (setting [1]) is on record as 0%; with LZK (setting [1]), 0%; in the experiment with MAK (setting [1]), 25%; with MAP3K15 (setting [1]), 0%; in the experiment on MAP3K1 (setting [1]) it was 22%; in the experiment on MAP3K2 (setting [1]) it was 0%. Further, the “%Inh” value came out at 0% with MAP3K3 (setting [1]), 9% in the experiment on MAP3K4 (setting [1]), 0% in the experiment with MAP4K2 (setting [1]) and 12% in the experiment on MAP4K3 (setting [1]).

Take `COC(=O)c1c(-c2ccccc2)c2cc(C(=O)O)ccc2c(=O)n1Cc1ccccc1`: the “%Inh” value was 16% with LYN (setting [1]); 0% with LZK (setting [1]); 0% in the experiment on MAK (setting [1]); 8% in the experiment on MAP3K15 (setting [1]); 0% in the experiment on MAP3K1 (setting [1]); 0% in the experiment with MAP3K2 (setting [1]). In addition, the “%Inh” value was found to be 0% with MAP3K3 (setting [1]), 4% in the experiment with MAP3K4 (setting [1]), 0% with MAP4K2 (setting [1]) and 0% in the experiment on MAP4K3 (setting [1]).

Turning to `CN(C)CCN(C)C(=O)c1cc(-c2ccncc2)c(-c2ccc(Cl)c(O)c2)o1.Cl.Cl` [SB-710397], the “%Inh” value with LYN (setting [1]) came out at 24%; in the experiment on LZK (setting [1]), 15%; in the experiment on MAK (setting [1]), 42%; in the experiment on MAP3K15 (setting [1]), 0%; with MAP3K1 (setting [1]), 2%; with MAP3K2 (setting [1]), 0%. For the same compound, the “%Inh” value came out at 0% in the experiment with MAP3K3 (setting [1]), 14% in the experiment on MAP3K4 (setting [1]), 0% in the experiment with MAP4K2 (setting [1]) and 0% in the experiment with MAP4K3 (setting [1]).

Regarding `Cc1ccc(NC(=O)Nc2cccc(C(F)(F)F)c2)cc1` [GSK955403], the “%Inh” value in the experiment on LYN (1 µM), in the experiment on LZK (1 µM), in the experiment with MAK (1 µM), in the experiment with MAP3K15 (1 µM), in the experiment with MAP3K1 (1 µM) and in the experiment with MAP3K2 (1 µM) was 0% throughout. In addition, the “%Inh” value in the experiment on MAP3K3 (1 µM) is given as 3%; in the experiment on MAP3K4 (1 µM), 35%; in the experiment on MAP4K2 (1 µM), 0%; in the experiment on MAP4K3 (1 µM) it was 0%.

Turning to `Cc1cccc(-c2cc(Nc3ccncc3)c3ccccc3n2)n1` [GSK223675], the “%Inh” value in the experiment on LYN (setting [1]) is on record as 0%; in the experiment with LZK (setting [1]), 0%; in the experiment on MAK (setting [1]), 22%; with MAP3K15 (setting [1]), 0%; in the experiment on MAP3K1 (setting [1]) it was 5%; in the experiment on MAP3K2 (setting [1]) it was 0%. The “%Inh” value in the experiment on MAP3K3 (setting [1]) came out at 0%; in the experiment with MAP3K4 (setting [1]) it was 21%; in the experiment with MAP4K2 (setting [1]) it was 0%; in the experiment with MAP4K3 (setting [1]) it was 0%.

As for `Cc1ccc(NC(=O)Nc2cc(C(C)(C)C)nn2-c2ccccc2)cc1` [GSK1014915], the “%Inh” value with LYN (setting [1]) came out at 0%; with LZK (setting [1]), 0%; with MAK (setting [1]) it was 10%; with MAP3K15 (setting [1]), 16%; in the experiment with MAP3K1 (setting [1]) it was 17%; in the experiment on MAP3K2 (setting [1]) it was 17%. Also, the “%Inh” value with MAP3K3 (setting [1]) is 0%; in the experiment on MAP3K4 (setting [1]), 3%; with MAP4K2 (setting [1]), 0%; with MAP4K3 (setting [1]), 10%.

On to `Cc1ccccc1-n1cnc2c(N)ncnc21` [SKF-97510], for which the “%Inh” value in the experiment with LYN (setting [1]), in the experiment on LZK (setting [1]), in the experiment on MAK (setting [1]), with MAP3K15 (setting [1]), in the experiment with MAP3K1 (setting [1]) and in the experiment on MAP3K2 (setting [1]) was 0% each time. The “%Inh” value in the experiment on MAP3K3 (setting [1]), in the experiment with MAP3K4 (setting [1]), in the experiment on MAP4K2 (setting [1]) and with MAP4K3 (setting [1]) was 0% throughout.

Turning to `COC(=O)c1c(-c2ccccc2)c2cc(OC)ccc2c(=O)n1Cc1ccccc1`, the “%Inh” value was determined as 32% in the experiment on LYN (setting [1]); 0% in the experiment with LZK (setting [1]); 33% with MAK (setting [1]); 0% in the experiment with MAP3K15 (setting [1]); 24% in the experiment with MAP3K1 (setting [1]); 0% in the experiment on MAP3K2 (setting [1]). Besides, the “%Inh” value with MAP3K3 (setting [1]) was 11%; in the experiment on MAP3K4 (setting [1]), 12%; with MAP4K2 (setting [1]) it was 0%; in the experiment with MAP4K3 (setting [1]), 0%.

Turning to `Cc1ccc(-c2cc(-c3c[nH]nc3-c3ccccn3)ccn2)cc1` [GW684088], the “%Inh” value in the experiment with LYN (setting [1]) turned out to be 1%; with LZK (setting [1]) it was 44%; in the experiment with MAK (setting [1]), 0%; with MAP3K15 (setting [1]) it was 0%; in the experiment on MAP3K1 (setting [1]), 9%; in the experiment with MAP3K2 (setting [1]) it was 0%. The “%Inh” value in the experiment on MAP3K3 (setting [1]) is recorded as 0%; with MAP3K4 (setting [1]) it was 4%; with MAP4K2 (setting [1]), 0%; with MAP4K3 (setting [1]), 0%.

On to `Cl.Oc1ccc(-c2nc(-c3ccccc3)[nH]c2-c2ccncc2)cc1` [SB-428218], for which the “%Inh” value was 33% in the experiment on LYN (setting [1]); 47% in the experiment with LZK (setting [1]); 18% in the experiment with MAK (setting [1]); 0% in the experiment on MAP3K15 (setting [1]); 0% in the experiment on MAP3K1 (setting [1]); 0% with MAP3K2 (setting [1]). Moreover, the “%Inh” value in the experiment on MAP3K3 (setting [1]) is 0%; with MAP3K4 (setting [1]) it was 7%; in the experiment with MAP4K2 (setting [1]) it was 0%; in the experiment on MAP4K3 (setting [1]) it was 0%.

On to `CN1C(=O)C(Nc2ccc(Cl)c(C(=O)O)c2)=C(c2ccc(Cl)cc2)C1=O` [SB-404290], for which the “%Inh” value was 0% in the experiment with LYN (setting [1]); 0% with LZK (setting [1]); 0% with MAK (setting [1]); 45% with MAP3K15 (setting [1]); 16% in the experiment with MAP3K1 (setting [1]); 21% with MAP3K2 (setting [1]). For the same compound, the “%Inh” value is listed as 12% in the experiment on MAP3K3 (setting [1]), 9% with MAP3K4 (setting [1]), 21% in the experiment on MAP4K2 (setting [1]) and 0% in the experiment on MAP4K3 (setting [1]).

With `C[C@@H]1CCCCN1c1cc(-c2ccc3c(N)n[nH]c3c2)nc(N)n1` [GSK2258759], the “%Inh” value turned out to be 0% in the experiment with LYN (setting [1]); 0% in the experiment on LZK (setting [1]); 22% in the experiment on MAK (setting [1]); 0% in the experiment with MAP3K15 (setting [1]); 0% in the experiment with MAP3K1 (setting [1]); 0% in the experiment with MAP3K2 (setting [1]). The “%Inh” value with MAP3K3 (setting [1]) was 0%; with MAP3K4 (setting [1]), 0%; with MAP4K2 (setting [1]), 0%; in the experiment on MAP4K3 (setting [1]) it was 1%.

As for `Cn1cncc1-c1ccc2ncnc(Nc3ccc(OCc4ccccc4)cc3)c2c1` [GW320571], the “%Inh” value is reported as 2% in the experiment with LYN (setting [1]); 0% with LZK (setting [1]); 15% in the experiment on MAK (setting [1]); 0% in the experiment on MAP3K15 (setting [1]); 18% in the experiment on MAP3K1 (setting [1]); 10% in the experiment with MAP3K2 (setting [1]). Moreover, the “%Inh” value with MAP3K3 (setting [1]) amounted to 0%; in the experiment on MAP3K4 (setting [1]), 19%; in the experiment on MAP4K2 (setting [1]), 0%; in the experiment on MAP4K3 (setting [1]) it was 16%.
